Bioassay records from PubChem BioAssay.
ROMK mod: ROMK potassium channel modulators, primary screen, cell-based, thallium flux, MLSMR library | B-score at 10 µM | Tet-inducible ROMK, thallium flux fluorescence; actives lie on both sides | AID 1918, 2009 | 130,000 compounds, 2% hits | ATP-sensitive inward rectifier potassium channel 1 (Homo sapiens), P48048;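 active = signal ratio slope over the read window, or its plate-corrected B-score, at least 3 SD from the plate mean, either direction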;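 also: B-score of the F/F0 ratio slope over 7 to 12 s after thallium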
Target sequence (P48048 whole entry, looked up): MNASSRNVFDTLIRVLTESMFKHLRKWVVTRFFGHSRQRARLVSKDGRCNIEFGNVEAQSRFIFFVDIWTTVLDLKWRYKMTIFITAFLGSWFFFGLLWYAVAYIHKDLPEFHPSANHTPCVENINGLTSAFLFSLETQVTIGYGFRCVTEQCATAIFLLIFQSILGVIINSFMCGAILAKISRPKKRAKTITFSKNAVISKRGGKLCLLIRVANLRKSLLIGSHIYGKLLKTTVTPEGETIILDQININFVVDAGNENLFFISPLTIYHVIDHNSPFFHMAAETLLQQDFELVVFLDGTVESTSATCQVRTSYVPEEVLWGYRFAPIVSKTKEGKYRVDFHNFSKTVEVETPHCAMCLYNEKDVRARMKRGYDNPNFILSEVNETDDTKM
HSV augment: enhancers of HSV replication in host cells, fold increase, host cell viability; 220,000 compounds, 0.005% hits; HSV replication augmentation in cells; maximum fold increase; in the data active = maximum fold increase above about 1.5; tested in PC3 cells
Tb hexokinase: Trypanosoma brucei hexokinase 1 inhibitors, primary screen, biochemical, G6PDH-coupled NADH absorbance, MLSCN library; hexokinase 1 [Trypanosoma brucei]; recombinant TbHK1, G6PDH-coupled NADH A340; inhibition, % at 10 µM; 220,000 compounds, 0.11% hits; AID 1430, 2008;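 active = inhibition of 50% or more in the single-dose primary screen; inactive = inhibition below 50%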
Ins promoter up: insulin promoter activators in MIN6 cells, imaging, high-content screening, mouse beta cells. AID 1625, 2009. z-score at 5 µM. MIN6 insulin promoter-GFP reporter; stronger effect = higher value. 190,000 compounds, 0.3% hits;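 active = z-score above 3 at 5 µM with at least 500 cells counted in the well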
INS promoter inh: inhibitors of insulin promoter-driven GFP, primary screen, imaging, TRM-6 cells (human fetal islet line), eGFP reporter, cell count; 130,000 compounds, 0.9% hits; inhibition, % at 2 µM; reporter expression induced with tamoxifen; AID 1273, 2008;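 active = inhibition above the mean plus 3 SD, with well images judged a real hit on visual review, cut at about 60% in these data, passing the limit was not always enough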
The depositor's hits bear a star; i = inactive; u = inconclusive; x = no result given. This is one part of a sample in which hits are shown more often than they occur.

SMILES | ROMK mod | HSV augment | Tb hexokinase | Ins promoter up | INS promoter inh
O=[N+]([O-])c1cc(S(=O)(=O)NCCN2CCOCC2)ccc1Sc1nnnn1-c1ccccc1 | -0.235 | x | -7.5 | 0.41 | 30.8
N#C/C(=C\c1cn[nH]c1-c1ccccc1)C(=O)NC1CCCCCC1 | x | i | -17.3 | x | -9.8
Cc1noc(C)c1CSc1nnc(C)c(=O)[nH]1 | x | i | 0.8 | 0.25 | 78.4*
CCCOC(=O)c1c(NC(=O)C2C3C=CC(C3)C2C(=O)O)sc2c1CCC(C)C2 (stereo not given) | 3.46* | i | -1.0 | -0.36 | x
C=C(C)c1cccc(C(C)(C)NC(=O)N2CCC(C(N)=O)CC2)c1 | 0.0173 | i | -1.6 | -0.45 | 14.3
CN(C)C(C)(C)C#CCCCCC#CC(C)(C)N(C)C | x | i | -0.2 | x | 70.7*
COC(=O)C1C/C(=N\NS(=O)(=O)c2ccc(C)cc2)c2ccsc2C1 (stereo not given) | -0.318 | i | 5.8 | 0.18 | 33.3
CCOC(=O)C1=C(C)Nc2ccccc2N=C1NC(=O)c1ccc(Cl)c(S(=O)(=O)N2CCCC2)c1 | 0.11 | i | -2.3 | -0.18 | x
Cc1csc(NC(=O)CSc2ncnc3c2cnn3-c2ccccc2Cl)n1 | -3.09 | i | -1.0 | 0.99 | 27.8
CCc1ccccc1NC(=O)c1cc(=O)c2ccccc2o1 | 1.83 | i | -0.8 | 0.17 | 41.7
O=C1C=C(c2ccc3c(c2)OCO3)CCC1 | x | i | x | x | x
Nc1cccc(-c2nc3ccccc3[nH]2)c1 | 0.232 | i | -5.3 | x | 75.0*
CCCn1c(CN(C)Cc2ccccc2)nc2c1c(=O)n(C)c(=O)n2C | x | i | -1.5 | -1.5 | 0.0
Cc1nc2ccccc2c2c1C(=O)NC2=O | 0.65 | i | -7.0 | -0.42 | x
O=C1/C(=C/C=C/c2ccco2)SC(=S)N1NS(=O)(=O)c1ccccc1 | 1.13 | i | 67.1* | x | x
O=C(Nc1ccc(C(=O)N2CCOCC2)cc1)Nc1ccc(Cl)cc1Cl | -0.938 | i | -2.6 | -0.19 | x
CCC(=O)n1nc(-c2ccc(OC)cc2)nc1SC | x | i | -2.8 | x | 89.2*
O=[N+]([O-])c1cccc(-c2nc3ccc([N+](=O)[O-])cc3[nH]2)c1 | -2.78 | i | -10.1 | -1.66 | 91.7*
COC(=O)/C(=N/Nc1ccccc1OC)N1CCCc2ccccc21 | x | i | -8.1 | x | x
Cc1cc(C)cc(NC(=O)C(=S)NCc2ccccc2)c1 | -0.944 | i | 2.2 | 0.41 | x
Cc1ccc2c(Cl)c(C)c(N3CCCCC3)nc2n1 | x | i | -14.9 | -0.72 | 83.3*
CC1(C)NC(=O)N(CCCCOc2ccc(Cl)cc2)C1=O | -0.311 | i | -12.4 | x | 23.3
O=C(c1cc([N+](=O)[O-])ccc1N1CCCC1)N1CCCC1 | 1.45 | i | 2.0 | 3.06* | -14.3
CC(=O)c1sc2nc(C)cc(C)c2c1N | x | i | -3.4 | 0.33 | 76.9*
NC1=NC(c2ccc(F)cc2)n2c(nc3ccccc32)N1 (stereo not given) | -2.49 | i | 9.2 | 0.21 | x
SMILES | ROMK mod | HSV augment | Tb hexokinase | Ins promoter up | INS promoter inh
COc1cccc(-n2nnnc2SCC(=O)NC2CCCC2)c1 | 0.191 | i | 9.1 | 0.09 | 75.0*
COc1cc(/C=N/NC(=O)c2ccncc2)ccc1OC(=O)c1ccc([N+](=O)[O-])cc1 | 0.637 | i | -7.7 | 1.14 | 100.0*
CC(C)(C)C(=O)/C(C#N)=C/c1cccs1 | -0.777 | i | -11.4 | x | x
C=CCn1c(=S)[nH]c2scc(-c3ccc(C)o3)c2c1=O | 7.49* | i | -11.5 | 0.23 | -16.7
O=C(Nc1nc2ccccc2s1)C1CC(=O)N(c2ccc(Br)cc2)C1 (stereo not given) | -0.219 | i | -0.6 | x | 66.7*
COc1ccc(-n2c(SCCC(=O)O)nnc2-c2ccncc2)cc1 | 1.1 | i | 4.3 | -0.2 | 81.2*
CN1CCN(c2ccc(C(=O)c3ccccc3)cc2[N+](=O)[O-])CC1 | -1.93 | i | -23.1 | 0.07 | 66.7*
CCN(CC(=O)Nc1ccc(Cl)c(S(=O)(=O)N(C)C)c1)CC(=O)NC(C)C | 0.0184 | i | -2.2 | -0.47 | -45.5
N#C/C(=C\c1cccs1)c1nc2ccccc2[nH]1 | -0.568 | i | -9.1 | 0.05 | 85.2*
Cc1occc1-c1nnc(SCC(=O)Nc2ccccc2-c2ccccc2)n1C | -0.6 | i | -2.6 | -0.14 | -66.7
C=CCSc1nc2ccccc2n1S(=O)(=O)c1ccc(C)cc1 | 0.889 | i | 5.7 | x | 94.7*
CCCNC(=O)c1ccccc1NC(=O)c1ccc(CSc2ccccc2)cc1 | x | i | 7.3 | -0.84 | 10.0
COc1cccc(-n2c(=O)c3c(C)c(C(=O)N(C)C)sc3n(CC(=O)NCC3CCCO3)c2=O)c1 (stereo not given) | -0.301 | i | -0.1 | 0.86 | 56.8
CC(=O)Nc1nc(-c2ccc(Br)s2)cs1 | x | i | 4.5 | 5.02* | -12.1
CC1=Nc2ccccc2/C1=C/c1sc(=S)n(-c2cccc(C(=O)O)c2)c1O | -4.57* | u | 2.0 | 3.2* | x
COC(=O)C1=C(NC(=O)c2ccc(Br)cc2)CCS1 | 0.0129 | i | 0.2 | -0.43 | -5.0
Cc1cc(=O)c2cc(C(=O)c3ccccc3)ccc2[nH]1 | x | i | -26.3 | -0.61 | x
CC(=O)O/N=C(\N)c1ccc(-c2csnn2)cc1 | x | i | 0.5 | -0.49 | x
Cc1ccc(-c2nnc(-c3cc(C)on3)o2)cc1 | 0.0565 | i | -5.3 | x | x
S=c1nc(-c2ccc(Br)cc2)[nH]c2ccccc12 | x | i | -16.7 | -0.79 | x
O=C(NCCCN1CCOCC1)C(=O)NCC1CCCO1 (stereo not given) | 1.44 | i | 31.3 | -0.14 | -13.9
Cc1ccc(/C=C2\SC(=S)N(c3cccnc3)C2=O)cc1 | 1.02 | i | 0.2 | 0.08 | 9.1
Cc1cc(C(=O)NCCCN(C)C)c2ccccc2n1 | 0.158 | i | 0.8 | -0.23 | 77.8*
CC(=O)N1CCN(c2ccc(S(=O)(=O)NCCN(C(C)C)C(C)C)cc2[N+](=O)[O-])CC1 | 0.24 | i | -3.0 | -0.25 | -69.2
CC1CCCC(C)N1/N=C/c1ccccc1C(=O)O (stereo not given) | -0.905 | i | -11.3 | 2.05 | 72.2*
SMILES | ROMK mod | HSV augment | Tb hexokinase | Ins promoter up | INS promoter inh
CC(C)OC(=O)CSc1nnc(CNc2ccc(Cl)cc2)n1Cc1ccccc1 | x | i | 3.3 | 0.02 | 68.2
Cc1c(NC(=O)c2cccnc2C(=O)O)cccc1C(=O)O | x | i | 2.5 | 0.17 | 30.0
COC(=O)C1=C(N)n2c(s/c(=C\c3cccnc3)c2=O)=C(C(=O)OC)C1c1cccnc1 (stereo not given) | x | i | -18.5 | 3.21* | 54.8
S=C1NC2(CCCCC2)N=C1c1ccccc1 | -1.08 | i | -3.6 | -0.19 | 0.0
CC(=O)Nc1cc(C(=O)NCCN2CCN(Cc3ccccc3)CC2)ccc1Sc1ccc(C)cc1 | -1.53 | i | -4.4 | -0.29 | x
CCC(=O)Nc1cccc(C(=O)/C=C/c2cc(Br)ccc2OC)c1 | -0.765 | i | -4.4 | 0.08 | 94.3*
CCn1c(=S)[nH]c2scc(-c3cccs3)c2c1=O | 12.8* | i | -1.8 | -0.31 | 0.0
